TGFb SMAD3 inh: blocks TGF-b signaling; HepG2 CAGA-GFP TGF-b/SMAD3 reporter, GFP fluorescence, 18 h; TGF-beta stimulated, 500 pg/mL final; Potency, µM (doses to about 46.1 µM), usual class: inhibitors; hit rate 1.2% among 410,000; AID 588855; further: nearly all actives have a fitted effect of over 65% in size
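First, reporter cells (HEPG2 CAGA-GFP) rested 2 h at 37 degrees C. Next, compounds were pinned in and TGF-beta added to 500 pg/mL final. After 18 h, GFP was imaged per cell and summed per well.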
ATXN2 expr inh: reduces ATXN2 reporter expression in HEK-293 cells; hit rate 0.72% among 360,000; Potency, µM (series often up to 57 µM), hits mostly inhibitors; HEK-293 ATXN2-luciferase reporter, luminescence, 24 h; further: nearly all actives have a fitted effect of over 55% in size
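ATXN2-luciferase reporter cells (luciferase flanked by upstream and downstream ATXN2 gene portions) were treated 24 h at 37 °C with compounds at up to 57 uM. SteadyGlo luminescence gave expression; GF-AFC fluorescence gave viability.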
D3 antag: blocks the human D3 dopamine receptor | D3R cells, DiscoveRx beta-arrestin luminescence, antagonist mode; hits give low values | max response, negative = inhibition, % | hit rate 2.5% among 360,000 | AID 652054; in the data active means max response below about -50%; inconclusive means no clear call, values can overlap the other calls
Target sequence (P35462 whole entry, looked up): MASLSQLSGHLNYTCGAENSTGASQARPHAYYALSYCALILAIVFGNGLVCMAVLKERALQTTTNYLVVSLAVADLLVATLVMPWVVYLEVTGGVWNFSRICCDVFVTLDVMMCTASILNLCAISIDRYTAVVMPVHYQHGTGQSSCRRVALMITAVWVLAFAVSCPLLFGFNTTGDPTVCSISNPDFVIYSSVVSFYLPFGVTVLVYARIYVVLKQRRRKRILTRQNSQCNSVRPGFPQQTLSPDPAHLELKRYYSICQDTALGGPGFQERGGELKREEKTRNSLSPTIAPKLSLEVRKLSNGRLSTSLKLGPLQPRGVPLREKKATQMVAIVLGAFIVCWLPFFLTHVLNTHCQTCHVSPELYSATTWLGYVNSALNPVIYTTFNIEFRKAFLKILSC
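Cells expressing the human receptor were seeded at 1500 cells/well, incubated overnight at 37 degrees C in 5% CO2, then exposed to library compounds with dopamine controls for 90 minutes at 37 degrees C before luminescent detection.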
HepG2 tox: kills HepG2 cells in TGF-b inhibitor counter-screen; hit rate 0.76% among 410,000; AID 588856; HepG2 CAGA-GFP viability, ATP luminescence, 18 h; Potency, µM (titrated, usually from 46.1 µM), usual class: cytotoxic
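CellTiter-Glo luminescence gave cytotoxicity after 18 hours at 37 degrees C. The cells were HepG2 CAGA-GFP in 1% FBS DMEM, stimulated with 500 pg/mL TGF-beta after compound addition. %Activity was normalised to no-cell wells (complete cell-killing) and DMSO (no toxicity), and curves were fitted and classified.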
D3 ag: D3 dopamine receptor (human) agonism. D3R DiscoveRx beta-arrestin cells, luminescence, 90 min. max activation, %. hit rate 0.58% among 410,000; in the data active means max activation above about 30%
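Cells at 1500/well, incubated overnight, then treated with pinned compounds (dopamine as control) for 90 min at 37 degrees C. DiscoveRx reagent added for 30 - 60 minutes at room temperature; luminescence read.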
S2 tox: reduces viability in counter-screen for ATXN expression inhibitors. S2 cells (HEK-293 line with an ATXN2-luciferase reporter) viability, CellTiter-Fluor protease fluorescence, 24 h. Potency, µM (doses to about 56.7 µM), actives largely listed as cytotoxic. hit rate 0.49% among 400,000; further: nearly all actives have a fitted effect of over 40% in size
Each line names hits and unclear results; the compound was inactive in the other large screens. Hits are enriched below; roughly 4.8% of the tested compounds scored in any of these assays. Unless noted, the call rests on the fitted dose curve; in most records, active means well fitted curve in the direction sought with a large enough effect; inconclusive means small, poorly fitted or top-dose-only effect, or another doubt; inactive means no such curve, though single readings can be large; an effect the other way counts as inactive or inconclusive.

CN1Cc2cc(C(=O)N3CCC(C4CCNCC4)CC3)ccc2NC(CC(=O)O)C1=O (configuration not stated)	none (no result: TGFb SMAD3 inh, D3 antag, HepG2 tox, D3 ag)
CC[C@H](C)Cc1cn([C@@H](CCCCN)C(=O)NCCCCCCCCCCC(=O)N2CCNCC2)nn1	none
NC(=O)CC[C@@H]1NC(=O)[C@H](Cc2ccccc2)NC(=O)[C@H](Cc2ccc(O)cc2)NC(=O)CCSSC[C@@H](C(=O)N2CCC[C@H]2C(=O)N[C@@H](CCCN=C(N)N)C(=O)NCC(N)=O)NC(=O)[C@H](CC(N)=O)NC1=O	none (no result: TGFb SMAD3 inh, D3 antag, HepG2 tox)
Cc1ccc(S(=O)(=O)c2nc(S(C)(=O)=O)sc2N(C)Cc2ccccc2)cc1	TGFb SMAD3 inh inconclusive, S2 tox inconclusive (no result: D3 antag)
COc1ccc(/C=N/Nc2ccc([N+](=O)[O-])cc2)cc1O	TGFb SMAD3 inh inconclusive, D3 antag -53
Cc1ccccc1NC(=O)CSc1nc(-c2ccccc2C)nc2cc(=O)[nH]n12	TGFb SMAD3 inh 3.55µM, ATXN2 expr inh inconclusive, S2 tox inconclusive (no result: D3 antag)
CCC1Oc2ccccc2N(CC(=O)NCCN2CCc3ccccc3C2)C1=O (configuration not stated)	D3 antag -53
CCc1ccccc1Nc1cc(C(=O)NC(C)c2ccccc2)c2ccccc2n1 (configuration not stated)	TGFb SMAD3 inh inconclusive, S2 tox inconclusive (no result: D3 antag)
O=C(NC(=S)Nc1cccnc1)c1cccc(Br)c1	none
Cc1cccc(NC(=S)NC(=O)c2cc(-c3ccccc3)nc3ccccc23)c1	D3 antag -54
COC(=O)c1cc(OC)c(OC)cc1NC(=O)Nc1ccc(OC)cc1	TGFb SMAD3 inh inconclusive
O=C(N/N=C\c1ccc([N+](=O)[O-])o1)c1cncc(Br)c1	TGFb SMAD3 inh inconclusive, S2 tox inconclusive
O=C(NCCN1CCC(n2c(=O)[nH]c3ccccc32)CC1)c1ccccc1Cl	D3 antag -100.4 (no result: TGFb SMAD3 inh, HepG2 tox)
CC(=O)Nc1ccc(/C=N/NC(=O)CCN2CCN(c3ccccc3)CC2)cc1	D3 antag -84
COc1cc(-c2nc3ccc(Cl)cn3c2Nc2ccc3c(c2)OCO3)ccc1O	TGFb SMAD3 inh inconclusive, ATXN2 expr inh inconclusive, S2 tox 17.8µM (no result: D3 antag)
COc1ccc(Br)cc1CNC(=O)c1nn(-c2ccc(C)cc2)c(=O)c2c1c1ccccc1n2C	none (no result: D3 antag)
O=C(Nc1ccn(CCCNCc2ccccn2)c(=O)n1)OCc1ccccc1	none
COc1ccc(CN2CCN(C(=O)c3cccs3)CC2)cc1	D3 antag -58
O=C(C[C@H]1C[C@H](C(=O)N2CCOCC2)[C@@]2(CCC3CCCC3)c3[nH]c4cc(-c5ccco5)ccc4c3CCN2C1=O)NCC12CC3CC(CC(C3)C1)C2	TGFb SMAD3 inh inconclusive
CC1=C(C(=O)N(C)C)CC(CC(=O)NCc2cccc3ccccc23)C(=O)N1Cc1ccc(C(C)(C)C)cc1 (configuration not stated)	TGFb SMAD3 inh inconclusive, ATXN2 expr inh inconclusive, S2 tox inconclusive
FC(F)(F)c1cccc(N2CCN(Cc3ccoc3)CC2)c1	D3 antag -96
S=c1[nH]nc(-c2ccc(Br)cc2)n1-c1ccc(Br)cc1	S2 tox inconclusive (no result: ATXN2 expr inh)
O=C(C1CCC(CNS(=O)(=O)c2cccs2)CC1)N1CCN(c2ccc(F)cc2)CC1 (configuration not stated)	ATXN2 expr inh inconclusive, D3 ag 45
Cc1nnc(N2CCN(c3ccccc3F)CC2)c2c1nnn2Cc1ccccc1Cl	none (no result: D3 antag)
COc1ccc(C2CC(c3ccc(Cl)cc3)=NN2c2ccc(S(N)(=O)=O)cc2)cc1 (configuration not stated)	TGFb SMAD3 inh inconclusive, HepG2 tox 18µM (no result: S2 tox)
Cc1ccc(CN2CCN(Cc3ccccc3)C(CCO)C2)s1 (configuration not stated)	D3 antag -52.9
CC(C)N1CC(C(=O)Nc2ccc(Cl)c(Cl)c2)CC1=O (configuration not stated)	D3 ag 72
Cc1[nH]c2ccccc2c1C(c1ccccn1)N1CCCC1 (configuration not stated)	none
CCC(=O)c1ccccc1OCCCN1CCC(Cc2ccccc2)CC1	TGFb SMAD3 inh inconclusive, ATXN2 expr inh inconclusive, D3 antag -102.1, S2 tox inconclusive
CCOC(=O)c1ccccc1NC(=O)N1CCN(Cc2cc(=O)n3nc(-c4ccccc4)sc3n2)CC1	none (no result: D3 antag)
CC1(C)CC(=O)C2=C(C1)NC1=C(C(=O)c3ccccc31)C2c1ccccc1 (configuration not stated)	S2 tox inconclusive
